# Nrf2 ARE act = qHTS of Nrf2 Activators | AREc32 ARE-luciferase reporter (MCF7-derived line), luminescence, 24 h | Potency, µM (series often up to 46.1 µM), for the others: top-dose activation, usual class: activators | actives 0.31% (n = 410,000); note: potency is the fitted concentration of half-maximal effect; % of control where 0% means no effect; nearly all actives have a fitted effect of over 65% in size
#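 Quantitative high-throughput format: AREc32 reporter cells, 1000 per well, received compound by pin transfer and were incubated 24 hr at 37 deg C, 5% CO2, before Steady-Glo luminescence detection.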
# BRCA1 expr act = qHTS Assay to Identify Small Molecule Activators of BRCA1 Expression. MCF7-BRCA1-FFLuc reporter, luminescence, 48 h; response scale: scaled: vehicle 0%, 10 µM genistein 100%. Potency, µM (titrated, usually from 46.1 µM), inactives show at the highest dose activation, actives largely listed as activators. actives 1.1% (n = 380,000). AID 624202, 2012; note: potency is the fitted concentration of half-maximal effect; nearly all actives have a fitted effect of over 80% in size
#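 Compounds are tested at multiple concentrations on MCF7 BRCA1-luciferase reporter cells seeded at 2000 per well; after 48 h, a single luminescence end-point is taken and curves fitted to the normalized data.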
# ELG1 DNA repair = qHTS screen for small molecules that inhibit ELG1-dependent DNA repair in human embryonic kidney (HEK293T) cells expressing luciferase-tagged ELG1; Potency, µM (highest dose often 46.1 µM), for inactives: at the top dose activity change, negative = inhibition, most hits filed as inhibitors; actives 2.3% (n = 330,000); HEK293T ELG1-luciferase reporter, luminescence, 16 h; DNA damage induced by 5-fluorouridine; note: potency is the fitted concentration of half-maximal effect; % is set by controls: 0 for no effect and ±100 for the full control effect; nearly all actives have a fitted effect of over 55% in size
#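 Cells (2,000 per well) received 5-fluorouridine plus test compound or DMSO and were incubated 16 hr at 37 °C, 5% CO2. Luciferase activity was read by luminescence 30 min after ONE-Glo addition; signal suppression marked inhibition of damage-induced ELG1 function.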
# IL-2 act = qHTS of IL-2 Activators | AID 652025, 2013 | IL-2 activation reporter assay, cell-based qHTS; stimulated with anti-CD3/CD4/CD28 beads; in transgenic mouse T cells | activation, % (series mostly up to about 46 µM) | actives 0.065% (n = 360,000); in the data active = activation above about 50%; inconclusive = mostly about 30% to 49%; note: 0% is about no effect
#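 Unstimulated transgenic mouse T cells; 60-min compound exposure; bead-based TCR/CD4/CD28 stimulation; 18 h culture, 37 degrees C; dual fluorescence (EGFP, DsRed) plate cytometry.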
# Active calls of the source: *; ? = inconclusive; . = no result given; ! = not active in a repeat. The list is not random: actives were taken first. Their share in the collection is about 3.1%. Unless noted, calls come from the whole dose curve; as a rule, active = well fitted curve in the direction sought with a large enough effect; inconclusive = small, poorly fitted or top-dose-only effect, or another doubt; inactive = no such curve, though single readings can be large; an effect the other way counts as inactive or inconclusive.
SMILES,Nrf2 ARE act,BRCA1 expr act,ELG1 DNA repair,IL-2 act
S=C(Nc1ccccn1)c1ccccn1,?,7.08µM*,?,-3.7
Cc1nn(C(=O)c2ccc(Br)cc2)c(C)c1S(=O)(=O)N1CCOCC1,-1.3%,5.1%,.,.
O=C(NCC[C@H]1CC[C@H](NS(=O)(=O)c2ccccc2F)[C@@H](CO)O1)c1ccc(F)cc1,.,.,.,-0.1
COc1ccc(OCCSc2ncnc3nc[nH]c23)cc1,1.9%,?,-1.3%,-1.1
O=C(O)C(=O)Nc1nc(-c2ccc3c(c2)OCCO3)cs1,4.2%,48.8%,?,-0.3
CCN(CC)S(=O)(=O)c1ccc2[nH]c(=O)cc(C(=O)Nc3ccc(C)c(S(=O)(=O)N(CC)CC)c3)c2c1,-0.5%,-49.0%,18.4µM*,-4.3
COc1ccc(-n2c(C)nn(CCOc3ccccc3)c2=O)cc1,2.7%,10µM*,?,1.2
CCOC(=O)c1c(C)[nH]c(CCC(=O)Nc2cc(C)ccc2OC)c1C,0.4%,.,.,.
COc1ccc(C(O)c2nc(-c3cnc4ccccc4c3)cs2)cc1 (configuration not stated),6.8%,91.5%,.,0.0
Cc1oc(-c2ccc(C(=O)NCc3ccccc3F)cc2)nc1COc1ccccc1,3.8%,.,.,.
Cc1ccc(N2CC(=O)Nc3c(sc4nc(C)cc(C)c34)C2=O)cc1,0.0%,-0.3%,23.1µM*,-0.3
O=C(CN1C(=O)C2C3C=CC(C3)C2C1=O)Nc1ccc2c(c1)OCCO2 (configuration not stated),2.5%,12.6µM*,?,-1.3
O=C(NCCc1ccccc1)c1ccc(Cl)c([N+](=O)[O-])c1,8.1%,3.98µM*,?,-1.0
COc1cccc(C(=O)Nc2ccc3c(c2)C(=O)c2ccccc2C3=O)c1,3.9%,?,?,0.0
CCOc1ccc(-n2c(SCC(=O)N3CCC(C)CC3)nc3c([nH]c4ccccc43)c2=O)cc1,0.6%,-5.0%,.,.
Cc1c(C(=O)NCc2ccco2)oc2ccccc12,14.1µM*,41.4%,24.4%,-1.2
CCOC(=O)C1CCCN(S(=O)(=O)Cc2ccccc2)C1 (configuration not stated),-0.9%,23.5%,-1.3%,-3.0
COc1ccc(-c2csc3ncnc(N4CCN(C(=O)c5ccco5)CC4)c23)cc1,0.1%,0.0%,7.3µM*,-1.9
CSc1ccc(CN2CCC2(C)C(=O)Nc2cccc(NS(C)(=O)=O)c2)cc1 (configuration not stated),1.4%,-12.6%,.,-0.9
CCc1c(-c2cccc(OC)c2)ncn1Cc1cccc(-c2ccccc2)c1,.,.,.,-0.9
COC(=O)c1ccsc1NC(=O)CS(=O)(=O)c1ccccc1,-1.3%,1.1%,0.0%,1.1
COC(=O)c1ccc(CSc2nc3c(c(=O)[nH]2)CCC3)cc1,0.6%,6.0%,.,-0.5
CCOc1ccc(NC(=O)CN(C)C(=O)c2ccccc2CCc2ccccc2)cc1OCC,2.3%,-17.7%,7.3µM*,-4.6
CCOC(=O)c1ccccc1NC(=O)N1CCC(CN2CCCCC2)CC1,-1.3%,.,.,.
COCCCn1c(C(=O)NC2CCCCC2C)cc2c(=O)n3cccc(C)c3nc21 (configuration not stated),-0.1%,-13.4%,13µM*,0.2
SMILES,Nrf2 ARE act,BRCA1 expr act,ELG1 DNA repair,IL-2 act
Cc1nn2cc(-c3ccc(Cl)cc3)cnc2c1Cl,2.4%,3.16µM*,?,-0.2
Cc1cccc(NC(=O)c2sc3nc(N)c(C#N)cc3c2N)c1,8.6%,3.16µM*,?,-2.6
O=C(C1CCN(S(=O)(=O)c2cccnc2)CC1)N1CCN(c2ccc(Cl)cc2)CC1,1.1%,-26.3%,2.91µM*,-0.5
Nc1nc(SCc2ccc(Cl)cc2Cl)nc2nc3c(cc12)CCCC3,4.4%,-56.1%,-1.3%,82.2*
COc1ccc2sc(NC(=O)CC(C)C)nc2c1,2.4%,5.62µM*,?,-1.9
COc1ccccc1CN(C)C(=O)c1cc(-c2cc(OC)c(OC)c(OC)c2)nc2ccccc12,8.6%,-79.6%,5.8µM*,-3.3
CCCOc1ccc(-c2nnc(N)s2)cc1,0.7%,4.47µM*,?,1.4
C=CCn1cnc2c(c1=O)c1nc3ccccc3nc1n2/N=C/c1cccc(OC)c1,-0.5%,2.3%,20.6µM*,-2.8
COc1ccc(-c2cc(C(C)=O)c(C)n2CCC(=O)Nc2ccc(C)c(Cl)c2)cc1,17.5%,.,.,.
Cc1ccc(Nc2cc(C(=O)NC3CCCC3)c3ccccc3n2)cc1C,2.8%,.,.,.
CCOc1cc(N2CCOCC2)c(OCC)cc1NC(=O)c1nc2nc(C)cc(C)n2n1,0.1%,-2.9%,7.94µM*,0.3
Cc1ccc2nc(NC(=O)C3CCN(S(=O)(=O)c4cccnc4)CC3)sc2c1,0.6%,0.0%,16.4µM*,-3.6
CCn1c(SCC(=O)Nc2cccc(Cl)c2)nnc1-c1nonc1NC(C)=O,2.5%,.,.,.
Cc1ccc[n+](CC(=O)c2ccc(-c3ccccc3)cc2)c1,0.1%,-3.9%,?,-2.4
COc1ccc2cc3c(N)nn(C(=O)c4cccc(F)c4)c3nc2c1,0.7%,11.2%,0.0%,0.0
Cc1ccc(C(=O)Nc2ccccc2C(=O)NCc2ccco2)cc1,17.5%,4.1%,-0.1%,-4.9
COc1ccccc1N1CCN(C(=O)CSc2nc3ccccc3c(=O)n2CC2CCCO2)CC1 (configuration not stated),0.2%,-4.4%,23.1µM*,6.4
COc1cc(NC(=O)CSc2ncnc3c2cnn3Cc2ccccc2)cc(OC)c1,-0.4%,1.4%,?,-1.4
O=C(Nc1ccc2c(c1)OCO2)c1cncc(Br)c1,0.2%,10µM*,?,-0.1
CCCOC(=O)c1ccc(-c2c(C)noc2-c2ccc(OC)cc2O)o1,3.1%,-24.1%,20.6µM*,-2.8
O=c1c2c3nc4ccccc4nc3n(/N=C/c3ccncc3)c2ncn1-c1ccccc1,2.4%,-0.9%,-5.8%,0.8
Cn1c(N2CCCC2)nc2c1c(=O)n(Cc1ccc(Cl)cc1)c(=O)n2C,0.2%,-31.9%,20.6µM*,-2.5
CCOc1ncccc1-c1nc(-c2cccs2)no1,10µM*,-14.6%,?,-2.5
CN(C)S(=O)(=O)n1cc(/C=C(\NC(=O)c2ccccc2Cl)C(=O)NCCCn2ccnc2)c2ccccc21,0.9%,-5.2%,20.6µM*,2.0
Cc1cccc(-c2cc(C(=O)N3CCCc4ccccc43)c3ccccc3n2)c1,2.6%,-21.2%,7.31µM*,-4.6
SMILES,Nrf2 ARE act,BRCA1 expr act,ELG1 DNA repair,IL-2 act
CCOC(=O)c1sc2nc(CC(=O)OC)nc(NCc3ccc(Cl)cc3)c2c1C,-0.3%,-50.6%,5.8µM*,4.6
Cc1ccc(-c2nc(NC(=O)CSc3nnc4scc(-c5ccccc5)n34)ns2)cc1,2.8%,-44.0%,11.6µM*,-2.9
O=S(=O)(c1cccs1)N1CCN(CC(O)COc2cccc(Br)c2)CC1 (configuration not stated),-0.5%,-45.7%,20.6µM*,0.8
O=C(O)c1ccc2c(c1)C(=O)N(CCc1c[nH]c3ccccc13)C2=O,2.6%,7.94µM*,?,1.4
COc1ccc2ncc(S(=O)(=O)c3ccccc3)c(N3CCC4(CC3)OCCO4)c2c1,0.5%,-46.5%,?,-2.7
C/C(=N\NC(=O)c1c(Cl)c(C)nn1C)c1ccc(NC(=O)c2ccncc2)cc1,-0.7%,-2.4%,?,-3.0
Cc1ccc(C(C(=O)NC2CCCCC2)N(Cc2ccccc2)C(=O)Cc2c[nH]c3ccccc23)o1 (configuration not stated),-0.4%,-77.1%,?,-0.9

# Screening results as filed in PubChem BioAssay.
